“And” between values parts separate entries of the source, which are not always exact repeats. Equal entries are not always repeated. Inconclusive results are not listed. The source made the active and inactive calls. Calls come from the whole dose curve; as a rule, active = well fitted curve in the direction sought with a large enough effect; inconclusive = small, poorly fitted or top-dose-only effect, or another doubt; inactive = no such curve, though single readings can be large; an effect the other way counts as inactive or inconclusive.
Key:
[1] = target: Cellular tumor antigen p53 (Homo sapiens) (UniProt P04637); experiment: Primary qHTS for small molecule compounds that upregulate eGFP-tagged delta133p53alpha (in N-terminal) cells. (AID 2060322); conditions: NCI-H358 eGFP-delta133p53alpha fluorescence, 24 h; activation: stronger effect = higher value;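 note: cells pre-induced with doxycycline then dosed without doxycycline; series mostly up to about 56 µM; 0% = DMSO vehicle and 100% = reference activator; nearly all actives have a fitted effect of over 75% in size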
Procedure, shortened: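 NCI-H358 cells pre-induced 24 h with 10 ng/ml doxycycline for eGFP-delta133p53alpha, plated dox-free and exposed 24 h at 37C to titrated compounds. Fixed, Hoechst-stained; gated GFP peak intensity by laser scanning cytometry, normalized to DMSO (0%) and 57.5 uM 5-azacytidine (100%).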

[2] = target: Aldehyde dehydrogenase, mitochondrial (Homo sapiens) (UniProt P05091); experiment: qHTS for Inhibitors of the Aldehyde Dehydrogenase Family (ALDH2) Primary screen (AID 2061308);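 note: plate controls were vehicle for no effect and reference inhibitor for full effect; nearly all actives have a fitted effect of over 55% in size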
[3] = target: Retinaldehyde dehydrogenase 3 (Homo sapiens) (UniProt P47895); experiment: qHTS for Inhibitors of the Aldehyde Dehydrogenase Family (ALDH1A3) Primary screen (AID 2061315);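 note: plate controls were DMSO vehicle for no effect and reference inhibitor for full effect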

Sequence of Cellular tumor antigen p53 (Homo sapiens) (P04637 whole entry, looked up): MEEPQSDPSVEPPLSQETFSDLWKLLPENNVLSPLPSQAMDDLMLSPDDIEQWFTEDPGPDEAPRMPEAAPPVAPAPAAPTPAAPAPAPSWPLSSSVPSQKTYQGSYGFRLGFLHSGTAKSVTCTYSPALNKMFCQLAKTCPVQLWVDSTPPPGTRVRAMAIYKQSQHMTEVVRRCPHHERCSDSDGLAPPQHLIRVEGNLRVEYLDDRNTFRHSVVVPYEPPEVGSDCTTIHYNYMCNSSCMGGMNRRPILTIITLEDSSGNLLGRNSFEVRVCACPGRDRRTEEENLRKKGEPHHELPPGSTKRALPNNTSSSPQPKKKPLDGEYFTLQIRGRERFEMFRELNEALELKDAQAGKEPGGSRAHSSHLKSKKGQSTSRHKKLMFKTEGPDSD

CC(=O)C1=C(O)C=C2Oc3c(C(C)=O)c(O)c(C)c(O)c3[C@]2(C)C1=O
inactive: activation [1] -2.68% | Potency [2] | Potency [3]

CC(=O)/C=C/C1(O)C(C)=CC(=O)CC1(C)C (stereo not drawn)
inactive: activation [1] 14.3% | Potency [2] | Potency [3]

COc1ccnc2[nH]cc(C(=O)C(=O)N3CCN(C(=O)c4ccccc4)CC3C)c12 (stereo not drawn)
inactive: activation [1] -3% | Potency [2] | Potency [3]

COc1c2c(c(C)c3c1C(=O)OC3)O[C@@]1(C)CCC3(C(C)(C)O)OC(=O)CC[C@]3(C)[C@H]1C2 (stereo partly drawn)
inactive: activation [1] 4.58% | Potency [2] | Potency [3]

C/C=C(/C)C(=O)OC1C2OC2C2(CO2)C2C3OC(=O)C(C)C3CCC12C (stereo not drawn)
inactive: activation [1] 18.3% | Potency [2] | Potency [3]

COc1c(O)cc2c(c1O)[C@@H]1O[C@H](CO)[C@@H](O)[C@H](O)[C@H]1OC2=O
inactive: activation [1] 18% and -2.68% | Potency [2] | Potency [3]

CCC(C)C(C(=O)O)N1Cc2c(OCC=C(C)C)c(C)c(OC)c(C(=O)O)c2C1=O (stereo not drawn)
inactive: activation [1] 5.34% | Potency [2] | Potency [3]

O=C(O)c1cccc(C(=O)CCC2OC(n3cnc4c(=O)[nH]cnc43)C(O)C2O)c1 (stereo not drawn)
inactive: activation [1] 15.3% | Potency [2] | Potency [3]

CC1CCC2C(C(=O)O)=CC3C(O)C(C)(C)CC123 (stereo not drawn)
inactive: activation [1] -0.763% | Potency [2] | Potency [3]

C=C1C(OC(C)=O)[C@@]23CCC4[C@](C)(C(=O)O)CCC[C@@]4(C)[C@]2(O)CC[C@H]1C3 (stereo partly drawn)
inactive: activation [1] 8.93% | Potency [2] | Potency [3]

CC1(C)CCC[C@]2(C)[C@H]3CC(=O)O[C@]3(C)CC[C@@H]12
inactive: activation [1] 20.3% | Potency [2] | Potency [3]

CCOC(=O)CCNc1cc(N2CCc3ccccc3CC2)nc(-c2cccnc2)n1
inactive: activation [1] 7% | Potency [2] | Potency [3]

CC1CCC23COC(=O)C2=CC(O)CC3C1(C)CCc1ccoc1 (stereo not drawn)
inactive: activation [1] -14.3% | Potency [2] | Potency [3]

CC(O)C(=O)/C=C/C=C/C(=O)OC1C=C2COC(=O)C2(O)C2(C)CCCC(C)(C)C12 (stereo not drawn)
inactive: activation [1] 10.7% | Potency [2] | Potency [3]

CC1CCCCN1S(=O)(=O)c1ccc(N2CCCC2=O)cc1 (stereo not drawn)
inactive: activation [1] 2.86% | Potency [2] | Potency [3]

C=C(C(=O)OC)[C@]12O[C@@](C)(CC[C@@]3(O)/C(=C\C)C(=O)O[C@]3(C)C[C@@H]1OC(=O)C(CO)CN1CCCC1C(=O)O)CC2=O (stereo partly drawn)
inactive: activation [1] -18.8% | Potency [2] | Potency [3]

C[C@]1(CO)CCC[C@]2(C)C3=C(CCC12)COC3 (stereo partly drawn)
inactive: activation [1] -8.04% | Potency [2] | Potency [3]

CC(NC(=O)CC(=O)O)C(=O)Nc1ccccc1C(N)=O (stereo not drawn)
inactive: activation [1] -3.05% | Potency [2] | Potency [3]

CC[C@@H](C)[C@H]1C(=O)O[C@H](C(C)C)C(=O)N(C)[C@@H](C(C)C)C(=O)O[C@H](C(C)C)C(=O)N(C)[C@@H](C(C)C)C(=O)O[C@H](CC(C)C)C(=O)N1C
inactive: activation [1] 22.3% | Potency [2] | Potency [3]

C=C(CC/C=C(\C)C(=O)O)C1(O)CC=C(C)CC1 (stereo not drawn)
inactive: activation [1] -21.4% | Potency [2] | Potency [3]

CC(=O)c1[nH]cc(CCC(=O)O)c1CC(=O)O
inactive: activation [1] -15.3% | Potency [2] | Potency [3]

COc1c2c(nc3occc13)C(CC=C(C)C)(OC)C(O)CC2 (stereo not drawn)
inactive: activation [1] 5.34% | Potency [2] | Potency [3]

C/C(=C/C=C\C=C\Cc1cnco1)[C@@H](O)C(C)(C)C(N)=O
inactive: activation [1] -11.5% | Potency [2] | Potency [3]

C/C=C(\C)C(=O)OCC1OC(OC2OC(COC(=O)/C(C)=C/C)C(OC3OC(CO)C(OC(=O)/C(C)=C/C)C(OC(=O)/C(C)=C/C)C3O)C(O)C2O)C(O)C(O)C1OC1OC(CO)C(OC(=O)/C(C)=C/C)C(OC(=O)/C(C)=C/C)C1O (stereo not drawn)
inactive: activation [1] -19.8% | Potency [2] | Potency [3]

NC[C@@H]1O[C@@H](O[C@@H]2[C@@H](O[C@@H]3O[C@H](CO)[C@@H](O)[C@H]3O)[C@H](O)[C@@H](N)C[C@H]2N)[C@@H](N)[C@H](O)[C@H]1O
inactive: activation [1] -0.893% | activity change, negative = inhibition [2] -0.412% [at 11.2 µM] | activity change, negative = inhibition [3] -9.15% [at 11.2 µM]

CC(C)=CCC(O)[C@](C)(O)C1[C@H](O)C[C@@]2(C)C3CC=C4C(C[C@H](O)[C@@H](O[C@@H]5O[C@H](CO)[C@@H](O)[C@H](O)[C@H]5O)C4(C)C)[C@]3(C)C(=O)C[C@]12C (stereo partly drawn)
inactive: activation [1] 10.7% | Potency [2] | Potency [3]
